The source of these data is PubChem BioAssay (NCATS).

For assay [1], the target named is Lysosomal acid glucosylceramidase (Homo sapiens) (UniProt P04062). The assay is described as follows: Glucocerebrosidase-p2 (AID 348; in the data active = potency below about 10 µM; note: potency is the fitted concentration of half-maximal effect). Conditions: purified GBA, blue fluorogenic substrate, 40 min. The gist of the method: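 Normal human glucocerebrosidase (0.2 nM) with blue fluorogenic substrate (80 uM final) in citrate/phosphate pH 5.9 with 10mM sodium taurocholate, 0.01% tween-20; 40 min RT, NaOH/glycine stop; fluorescence Ex 365/Em 440; AC50 from a titration from 0.6 nM upwards.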

Assay [2] is described as follows: AP1 Signaling Pathway (AID 357; active = well fitted curve in either direction with a large enough effect, not every such curve was filed as active; note: % is set by controls: 0 for no effect and ±100 for the full control effect). Conditions: ME-180 AP-1-bla reporter, EGF-induced, beta-lactamase ratio, 5 h; at 7.69 µM (top of the series) unless noted. The procedure, abridged:
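ME-180 cells with beta-lactamase reporter under AP-1 response element, stimulated with EC50 EGF; compounds tested in titration series, 5 h at 37 °C. CCF4 substrate added 2.5 h at room temperature; 460/530 nm emission ratio gave %activity and AC50.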

Assay [3] has as its target Cytochrome P450 1A2 (Homo sapiens) (UniProt P05177). The assay is described as follows: p450-cyp1a2 (AID 410; calls by dose curve; note: potency is the fitted concentration of half-maximal effect). As to conditions: recombinant CYP1A2, luciferin-ME demethylation, luminescence; series mostly up to 57 µM. The gist of the method:
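O-Demethylation of luciferin 6' methyl ether by human CYP1A2 is monitored as luciferase luminescence. Substrate sits at Km (100uM); enzyme is 20nM. Values are scaled to 57 uM furafylline as maximal inhibition.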

The nature of assay [4]: NFAT Signaling Pathway (AID 444; active = well fitted curve in either direction with a large enough effect, not every such curve was filed as active;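 note: carbachol stimulus at about its EC50 of 1 µM final; % is set by controls: 0 for no effect and ±100 for the full control effect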). As to conditions: Jurkat NFAT-bla M1, carbachol, beta-lactamase ratio, 5 h; at 7.69 µM (top of the series) unless noted. The procedure, abridged: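 Jurkat cells with NFAT-driven β-lactamase reporter and co-expressed M1 receptor, stimulated with carbachol (final 1 uM, ~EC50), compound titration, 5 h at 37 °C. CCF4 loaded 1 h at RT; 460/530 nm ratio gave %activity and AC50.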

Assay [5] can be described thus: Stat Signaling Pathway (AID 446; active = well fitted curve in either direction with a large enough effect, not every such curve was filed as active;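 note: ME-180 cervical cancer cells given 40 pM IL-6 alongside compound; SIE-controlled beta-lactamase reporter measured as 460/530 nm FRET emission ratio; % is set by controls: 0 for no effect and ±100 for the full control effect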). As to conditions: ME-180 (cervical carcinoma) SIE beta-lactamase reporter, IL-6 stimulated, 5 h; at 7.69 µM (top of the series) unless noted. The procedure, abridged:
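Overnight-plated ME-180 cells bearing a STAT Inducible Element beta-lactamase reporter; 5 h co-exposure to compound and 40 pM IL-6; values normalized to 300 pM IL-6 and 125 nM JAK inhibitor controls.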

Assay [6] concerns the target Glucocorticoid receptor (Homo sapiens) (UniProt P04150). Description: GR-GFP Redistribution (AID 450;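 active = compounds whose dose series gives a full or clear partial fitted curve of increased nuclear translocation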; note: potency is the fitted concentration of half-maximal effect). Conditions: U2OS GR-GFP nuclear translocation, laser cytometry, 2 h.
Assay [7] has the same target. Description: GR-EFC Redistribution (AID 451; calls by dose curve; note: potency is the fitted concentration of half-maximal effect). Conditions: CHO-K1 GR-EFC translocation, beta-gal luminescence, 2 h. The procedure, abridged: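 CHO-K1 cells expressing nuclear EA and GR-ED fragments of b-gal; compounds titrated up to 46 uM final, 2 h at 37 C. GR nuclear translocation read as complemented b-gal luminescence after 1 h RT detection.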
Assay [8] deals with Mitogen-activated protein kinase 10 (Mus musculus) (UniProt Q61831). The assay is described as follows: JNK3 AlphaScreen Assay (AID 530; active = well fitted curve in either direction with a large enough effect, not every such curve was filed as active;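 note: kinase came from lysate of stimulated human HepG2 cells; signal reports phosphorylation of biotinylated GST-cJun 1-79 at Ser73 with 10 µM ATP; % is set by controls: 0 for no effect and ±100 for the full control effect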). As to conditions: JNK3 lysate, c-Jun phosphorylation; series mostly up to 57.1 µM. The gist of the method: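 Activity was read by AlphaScreen after JNK3-containing HepG2 lysate (cytokine pre-activated) phosphorylated biotinylated GST-cJun with 10 uM ATP at room temperature. Phospho-Ser73 cJun antibody with Protein-A acceptor beads provided detection.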
On the technique in general: Alpha assays give light when donor and acceptor beads are brought close together.

In assay [9] the target is 3',5'-cyclic-AMP phosphodiesterase 4B (Homo sapiens) (UniProt Q07343). The assay is described as follows: qHTS Assay for Inhibitors of PDE-IV (AID 607; active = well fitted activation curve with a large enough effect in the main read-out, with a control signal flat, not every such curve was filed as active; note: % of control where 0% means no effect). As to conditions: HEK293 ACTOne CNG channel cells, membrane potential fluorescence; series mostly up to 22.9 µM. The procedure, abridged:
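Live HEK293 cells with a modified cyclic nucleotide-gated (CNG) channel report intracellular cAMP via membrane-potential dye fluorescence (ex 535/em 590 nm). Endogenous PDE-IV was targeted. Compounds were tested at up to 22.9 uM final; RO 20-1724 100 uM served as control.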

Assay [10] has as its target Cytochrome P450 3A4 (Homo sapiens) (UniProt P08684). Description: qHTS Assay for Activators of Cytochrome P450 3A4 (AID 885). Note: nearly all actives have a fitted effect of over 65% in size. Conditions: recombinant CYP3A4, Luciferin-PPXE luminescence, 60 min; series mostly up to 57.1 µM. The gist of the method:
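Using 20nM recombinant human CYP3A4 in potassium phosphate (200mM), substrate Luciferin-PPXE at 25uM, luminescent luciferin detection followed a 60-min RT NADPH reaction; data scaled to 57 uM ketoconazole.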

The target of assay [11] is Dual specificity protein kinase CLK4 (Homo sapiens) (UniProt Q9HAZ1). The assay is described as follows: qHTS Assay for Inhibitors of CDC-like Kinase 4 (Kinase-Glo Assay) (AID 1770). Note: nearly all actives have a fitted effect of over 65% in size. Note: potency is the fitted concentration of half-maximal effect. As to conditions: recombinant Clk4, Kinase-Glo ATP depletion luminescence; series mostly up to 66.7 µM. The procedure, abridged:
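Substrate mix (RS peptide 100 uM, ATP 1 uM) dispensed, compound pinned in, then Clk4 added to 25 nM final. Incubated 4.5 h at RT; Kinase-Glo reagent added, luminescence read after 5 min.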
For orientation: Quantitative high-throughput screening tests each substance at several concentrations.

Assay [12] shares this target. The assay is described as follows: qHTS Assay for Inhibitors of CDC-like Kinase 4 (ADP-Glo Assay) (AID 1771). Note: nearly all actives have a fitted effect of over 70% in size. Note: potency is the fitted concentration of half-maximal effect. Conditions: recombinant CLK4, ADP-Glo luminescence; series mostly up to 80 µM. The gist of the method:
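Compounds are pin-transferred onto substrate mix (100 uM RS peptide, 1 uM ATP), then 25 nM Clk4 is added. After 1 hr at room temperature, ADP-Glo reagent runs 45 min, detection reagent 30 min, then luminescence is read.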

The target is the same in assay [13]. The assay is described as follows: qHTS Assay for Inhibitors of CDC-like Kinase 4 (ADP-FP Assay) (AID 1795). Note: nearly all actives have a fitted effect of over 60% in size. Note: potency is the fitted concentration of half-maximal effect. Conditions: Transcreener ADP fluorescence polarization; series mostly up to 50 µM. The procedure, abridged: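 Clk4 6.25 nM; RS peptide 100 uM; ATP 1 uM; 25 mM Tris pH 7.5, 10 mM MgCl2; 1 h reaction. ADP detected via antibody/orange tracer FP displacement; TG003 positive control.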

Assay [14] addresses Ubiquitin carboxyl-terminal hydrolase 1 (Homo sapiens) (UniProt O94782). The assay is described as follows: Inhibitors of USP1/UAF1: Pilot qHTS (AID 504865).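 Note: rhodamine fluorescence freed from ubiquitin-rhodamine substrate followed over time; top concentration of the series differs between compounds; % is set by controls: 0 for no effect and ±100 for the full control effect; nearly all actives have a fitted effect of over 35% in size.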 As to conditions: purified USP1/UAF1, Ub-rhodamine cleavage fluorescence; series mostly up to 54.9 µM. The gist of the method:
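In 50mM HEPES pH 7.8 containing 0.5mM EDTA, 1mM TCEP, 0.1 mg/ml BSA and 0.01% Tween-20, 1nM USP1/UAF1 is exposed to compound for 15 min, then Ub-Rho (150nM final) is added and fluorescence is read over time.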

Assay [15] can be described thus: Primary qHTS for small molecule stabilizers of the endoplasmic reticulum resident proteome: Secreted ER Calcium Modulated Protein (SERCaMP) assay (AID 1508630). Note: % is set by controls: 0 for no effect and ±100 for the full control effect. Conditions: SH-SY5Y GLuc-SERCaMP (Gaussia luciferase released on ER calcium loss) secretion, thapsigargin, luminescence; series mostly up to 38.4 µM. The gist of the method: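 The SH-SY5Y reporter protocol was run at 3 concentrations up to 38.3 uM (primary) or 11 concentrations (follow-up): 16 h compound, 100 nM thapsigargin for 4 h, then extracellular luciferase luminescence.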

Assay [16] concerns the target Cytochrome P450 2C9 (Homo sapiens) (UniProt P11712). The assay is described as follows: qHTS Assay for Inhibitors and Substrates of Cytochrome P450 2C9 (AID 883). Note: potency is the fitted concentration of half-maximal effect; nearly all actives have a fitted effect of over 60% in size. As to conditions: recombinant CYP2C9, luciferin-H luminescence, 60 min; series mostly up to 57.1 µM. The gist of the method: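 Human CYP2C9 (10nM) with Luciferin-H at 100uM (its KM) in 25mM KPO4; compound preincubated 10 min at 37C, then NADPH regeneration for 60 min at 37C. Luciferin read by luminescence after detection reagent; normalized to 57uM sulphaphenazole as full inhibition.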

Assay [17] deals with Cytochrome P450 3A4 (Homo sapiens) (UniProt P08684). The assay is described as follows: qHTS Assay for Inhibitors and Substrates of Cytochrome P450 3A4 (AID 884). Note: potency is the fitted concentration of half-maximal effect; nearly all actives have a fitted effect of over 50% in size. As to conditions: recombinant CYP3A4, Luciferin-PPXE luminescence; series mostly up to 57.1 µM. The gist of the method:
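Luminescent readout of luciferin produced by CYP3A4 (20 nM) dealkylation of Luciferin-PPXE, 25 uM (its KM). NADPH-driven reaction ran 60 min at RT after 10 min compound preincubation; data scaled to 57 uM ketoconazole as 100% inhibition.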

Assay [18] addresses Cytochrome P450 2C19 (Homo sapiens) (UniProt P33261). The assay is described as follows: qHTS Assay for Inhibitors and Substrates of Cytochrome P450 2C19 (AID 899). Note: potency is the fitted concentration of half-maximal effect; nearly all actives have a fitted effect of over 60% in size. As to conditions: recombinant CYP2C19, luciferin-H EGE luminescence; series mostly up to 57.1 µM. The gist of the method:
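5 nM human CYP2C19 with 10uM Luciferin-H EGE (at KM) in 50mM KPO4, compound preincubated 10 min at 37C, then NADPH regeneration for 60 min at 37C. Luciferin read by luminescence after detection reagent; normalized to 57uM ketoconazole as full inhibition.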

A number with no mark means an inactive call. Records with an inconclusive call do not appear. The source made the active and inactive calls. Unless noted, calls come from the whole dose curve; as a rule, active = well fitted curve in the direction sought with a large enough effect; inconclusive = small, poorly fitted or top-dose-only effect, or another doubt; inactive = no such curve, though single readings can be large; an effect the other way counts as inactive or inconclusive.

Ubiquitin carboxyl-terminal hydrolase 1 (Homo sapiens), sequence (O94782 whole entry, looked up): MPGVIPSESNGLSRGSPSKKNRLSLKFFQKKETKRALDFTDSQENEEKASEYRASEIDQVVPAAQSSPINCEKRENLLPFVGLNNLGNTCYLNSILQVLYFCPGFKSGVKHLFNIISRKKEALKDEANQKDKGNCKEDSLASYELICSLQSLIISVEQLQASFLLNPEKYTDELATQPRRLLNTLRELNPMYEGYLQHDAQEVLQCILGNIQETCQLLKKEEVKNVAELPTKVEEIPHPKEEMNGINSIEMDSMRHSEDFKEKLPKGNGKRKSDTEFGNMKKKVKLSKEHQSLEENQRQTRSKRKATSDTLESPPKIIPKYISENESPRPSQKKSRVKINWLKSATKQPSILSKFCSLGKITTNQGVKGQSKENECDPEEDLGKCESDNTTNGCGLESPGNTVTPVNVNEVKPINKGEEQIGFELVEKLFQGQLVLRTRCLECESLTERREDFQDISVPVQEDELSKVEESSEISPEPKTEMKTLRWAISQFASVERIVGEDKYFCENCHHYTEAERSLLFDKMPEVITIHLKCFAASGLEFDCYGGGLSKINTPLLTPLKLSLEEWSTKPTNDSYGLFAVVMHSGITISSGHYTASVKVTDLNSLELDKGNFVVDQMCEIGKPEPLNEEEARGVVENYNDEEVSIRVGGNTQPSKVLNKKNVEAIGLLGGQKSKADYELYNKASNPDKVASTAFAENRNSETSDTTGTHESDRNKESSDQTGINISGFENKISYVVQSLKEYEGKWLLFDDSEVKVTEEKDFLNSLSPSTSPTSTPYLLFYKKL
Cytochrome P450 1A2 (Homo sapiens), sequence (P05177 whole entry, looked up): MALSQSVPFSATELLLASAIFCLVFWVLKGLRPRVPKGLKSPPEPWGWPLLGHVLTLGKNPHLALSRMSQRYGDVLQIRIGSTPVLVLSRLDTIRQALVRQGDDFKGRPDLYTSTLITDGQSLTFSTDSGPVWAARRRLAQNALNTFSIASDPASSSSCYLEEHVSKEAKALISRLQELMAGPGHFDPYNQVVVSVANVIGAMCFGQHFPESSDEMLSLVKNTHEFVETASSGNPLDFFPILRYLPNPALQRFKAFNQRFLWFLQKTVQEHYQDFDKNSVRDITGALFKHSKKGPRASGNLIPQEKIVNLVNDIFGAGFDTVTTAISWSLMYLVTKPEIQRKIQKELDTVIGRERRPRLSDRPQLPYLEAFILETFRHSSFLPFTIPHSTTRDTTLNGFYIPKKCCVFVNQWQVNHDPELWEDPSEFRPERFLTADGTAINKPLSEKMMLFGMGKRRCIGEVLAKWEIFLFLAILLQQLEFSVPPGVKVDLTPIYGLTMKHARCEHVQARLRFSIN
Dual specificity protein kinase CLK4 (Homo sapiens), sequence (Q9HAZ1 whole entry, looked up): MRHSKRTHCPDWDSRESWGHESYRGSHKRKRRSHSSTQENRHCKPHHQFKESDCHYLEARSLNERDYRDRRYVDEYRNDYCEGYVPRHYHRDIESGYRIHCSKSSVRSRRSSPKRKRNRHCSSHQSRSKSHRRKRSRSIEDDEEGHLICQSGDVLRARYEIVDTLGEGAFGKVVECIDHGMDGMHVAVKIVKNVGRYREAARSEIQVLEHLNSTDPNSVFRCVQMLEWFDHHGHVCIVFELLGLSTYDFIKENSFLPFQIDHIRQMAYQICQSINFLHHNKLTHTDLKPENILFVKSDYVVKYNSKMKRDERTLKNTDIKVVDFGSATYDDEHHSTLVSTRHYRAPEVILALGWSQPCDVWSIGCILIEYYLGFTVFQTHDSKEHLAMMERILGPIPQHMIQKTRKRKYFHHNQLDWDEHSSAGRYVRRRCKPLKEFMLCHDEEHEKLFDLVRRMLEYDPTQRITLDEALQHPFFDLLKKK
3',5'-cyclic-AMP phosphodiesterase 4B (Homo sapiens), sequence (Q07343 whole entry, looked up): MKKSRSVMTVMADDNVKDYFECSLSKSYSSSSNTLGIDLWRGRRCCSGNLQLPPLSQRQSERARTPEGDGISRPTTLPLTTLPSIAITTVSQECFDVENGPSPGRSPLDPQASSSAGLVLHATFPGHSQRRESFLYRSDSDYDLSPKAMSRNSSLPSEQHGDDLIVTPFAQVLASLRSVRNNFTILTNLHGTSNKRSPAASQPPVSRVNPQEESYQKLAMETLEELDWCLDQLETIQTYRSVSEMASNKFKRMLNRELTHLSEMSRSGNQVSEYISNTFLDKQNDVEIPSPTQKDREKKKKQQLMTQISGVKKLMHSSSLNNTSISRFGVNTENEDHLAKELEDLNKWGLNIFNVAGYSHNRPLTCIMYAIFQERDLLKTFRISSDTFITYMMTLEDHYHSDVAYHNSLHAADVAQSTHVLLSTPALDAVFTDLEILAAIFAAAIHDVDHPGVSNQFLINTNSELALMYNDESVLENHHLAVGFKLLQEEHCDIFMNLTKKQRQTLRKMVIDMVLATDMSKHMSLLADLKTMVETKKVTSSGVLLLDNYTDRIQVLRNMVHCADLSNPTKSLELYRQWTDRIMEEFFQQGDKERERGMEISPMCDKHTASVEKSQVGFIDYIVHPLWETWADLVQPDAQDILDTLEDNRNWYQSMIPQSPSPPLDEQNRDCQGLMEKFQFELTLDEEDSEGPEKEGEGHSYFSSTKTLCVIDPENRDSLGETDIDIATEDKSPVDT
Cytochrome P450 3A4 (Homo sapiens), sequence (P08684 whole entry, looked up): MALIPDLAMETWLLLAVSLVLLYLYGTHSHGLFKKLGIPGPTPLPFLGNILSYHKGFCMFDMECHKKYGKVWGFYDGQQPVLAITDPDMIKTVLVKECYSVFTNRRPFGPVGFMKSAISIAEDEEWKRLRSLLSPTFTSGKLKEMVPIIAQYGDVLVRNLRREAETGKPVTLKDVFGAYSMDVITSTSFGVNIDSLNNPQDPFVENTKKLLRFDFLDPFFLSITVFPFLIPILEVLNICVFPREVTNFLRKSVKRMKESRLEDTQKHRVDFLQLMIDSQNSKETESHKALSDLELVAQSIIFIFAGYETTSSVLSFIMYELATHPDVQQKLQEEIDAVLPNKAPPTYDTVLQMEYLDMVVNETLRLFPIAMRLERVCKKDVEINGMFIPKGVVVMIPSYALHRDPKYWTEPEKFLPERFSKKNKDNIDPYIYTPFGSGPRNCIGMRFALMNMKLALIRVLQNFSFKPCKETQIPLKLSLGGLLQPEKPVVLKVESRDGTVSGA
Lysosomal acid glucosylceramidase (Homo sapiens), sequence (P04062 whole entry, looked up): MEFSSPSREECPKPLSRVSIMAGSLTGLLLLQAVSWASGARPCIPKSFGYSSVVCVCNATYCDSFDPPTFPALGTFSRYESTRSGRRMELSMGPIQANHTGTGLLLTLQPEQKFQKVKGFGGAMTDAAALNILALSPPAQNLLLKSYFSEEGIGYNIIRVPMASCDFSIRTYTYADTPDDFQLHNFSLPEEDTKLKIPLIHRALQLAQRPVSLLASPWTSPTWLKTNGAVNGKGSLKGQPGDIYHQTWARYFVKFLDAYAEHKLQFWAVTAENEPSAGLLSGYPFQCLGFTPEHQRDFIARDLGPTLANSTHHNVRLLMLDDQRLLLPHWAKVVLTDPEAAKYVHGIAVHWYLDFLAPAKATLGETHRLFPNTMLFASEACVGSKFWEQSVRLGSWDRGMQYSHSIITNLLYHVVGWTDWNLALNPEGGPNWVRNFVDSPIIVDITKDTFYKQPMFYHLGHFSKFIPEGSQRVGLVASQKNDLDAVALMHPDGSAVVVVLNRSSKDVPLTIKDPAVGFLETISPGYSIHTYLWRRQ
Glucocorticoid receptor (Homo sapiens), sequence (P04150 whole entry, looked up, the tested form may be a part): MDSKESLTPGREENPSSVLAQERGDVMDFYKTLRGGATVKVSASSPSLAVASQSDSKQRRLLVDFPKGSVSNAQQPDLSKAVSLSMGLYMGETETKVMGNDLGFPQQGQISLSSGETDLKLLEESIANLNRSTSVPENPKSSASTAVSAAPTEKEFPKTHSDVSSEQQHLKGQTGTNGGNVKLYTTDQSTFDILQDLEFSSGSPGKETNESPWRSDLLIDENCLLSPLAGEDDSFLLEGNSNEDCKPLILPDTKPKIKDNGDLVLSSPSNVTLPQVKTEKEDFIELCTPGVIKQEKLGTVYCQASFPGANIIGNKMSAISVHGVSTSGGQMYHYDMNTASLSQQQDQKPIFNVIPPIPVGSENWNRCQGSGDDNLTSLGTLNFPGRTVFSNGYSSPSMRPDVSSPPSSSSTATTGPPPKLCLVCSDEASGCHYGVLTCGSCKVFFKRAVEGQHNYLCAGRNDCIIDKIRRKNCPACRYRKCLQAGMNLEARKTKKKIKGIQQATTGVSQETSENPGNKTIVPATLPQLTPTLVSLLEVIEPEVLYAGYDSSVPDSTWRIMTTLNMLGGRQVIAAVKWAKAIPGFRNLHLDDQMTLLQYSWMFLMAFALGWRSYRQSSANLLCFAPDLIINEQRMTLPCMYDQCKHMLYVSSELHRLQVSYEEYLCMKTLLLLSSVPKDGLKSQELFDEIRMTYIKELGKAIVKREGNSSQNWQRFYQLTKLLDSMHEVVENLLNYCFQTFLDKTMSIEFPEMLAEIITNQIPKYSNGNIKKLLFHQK
Cytochrome P450 2C19 (Homo sapiens), sequence (P33261 whole entry, looked up): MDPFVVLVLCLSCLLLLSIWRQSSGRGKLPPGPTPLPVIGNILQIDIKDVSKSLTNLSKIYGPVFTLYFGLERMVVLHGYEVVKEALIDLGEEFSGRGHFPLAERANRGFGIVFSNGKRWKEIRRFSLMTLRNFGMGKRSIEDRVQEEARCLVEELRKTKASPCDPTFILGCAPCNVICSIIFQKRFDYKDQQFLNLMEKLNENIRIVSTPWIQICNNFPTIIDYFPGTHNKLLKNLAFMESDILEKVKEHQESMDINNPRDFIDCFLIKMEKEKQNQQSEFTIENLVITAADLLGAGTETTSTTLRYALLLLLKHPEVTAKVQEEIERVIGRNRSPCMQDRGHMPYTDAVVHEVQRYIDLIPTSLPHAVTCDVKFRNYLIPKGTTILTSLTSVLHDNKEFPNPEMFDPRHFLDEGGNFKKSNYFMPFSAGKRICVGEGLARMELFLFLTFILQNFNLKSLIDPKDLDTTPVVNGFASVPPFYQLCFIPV

For the molecule `CN(C)C(=O)c1ccc(-c2nccc(NCc3ccccc3)n2)cc1`, the Potency in assay [1] was > 11.4 µM; in assay [3], 15.8 µM (active); in assay [6] it was > 46 µM; in [7], > 46 µM. Besides, the activity change, negative = inhibition in [2] is -2.34%; in assay [4] it was 15.6%. Moreover, in assay [5], the activity, negative = inhibition was -5.63%. Also, the Potency entry in [8], in assay [9], in [10], in assay [11], in assay [12] and in assay [13] was “inactive” each time. For the same molecule, in [14], the Potency result is “inactive”. In addition, in assay [15], the result was inactive.
On to `CNc1ccnc(-c2ccccc2C)n1`, for which the Potency in assay [1] is > 11.4 µM; in [3], 5.01 µM (active); in assay [6], > 46 µM; in assay [7] it was > 46 µM. Also, the activity change, negative = inhibition in assay [2] was 0.123%; in assay [4], 13%. In [5], the activity, negative = inhibition was 6.43%. For the same molecule, the Potency result in [8], in assay [9], in [10], in [11], in [12] and in assay [13] was “inactive” in each case. In addition, in assay [14], the Potency result is “inactive”. Also, the result in assay [15] was inactive.
Turning to `COc1ccccc1CCn1c(=O)c(-c2ccc(F)c(F)c2)nc2cncnc21`, the Potency was > 11.4 µM in assay [1]; 2 µM (active) in assay [3]; > 9.22 µM in assay [6]; > 46 µM in assay [7]; 6.31 µM (active) in [16]; 3.16 µM (active) in assay [17]. Moreover, the Potency in assay [18] is 1.26 µM (active). Also, the results for the activity change, negative = inhibition in [2] and in [4] were -18.1% and 1.01%, respectively. The activity, negative = inhibition in assay [5] was 10.7%. In addition, the Potency entry in assay [8], in assay [10], in assay [11], in [12], in [13] and in assay [14] was “inactive” each time. For the same molecule, the result in assay [15] was inactive.
For `c1nc(NC2CC2)c2cc(-c3ccoc3)ccc2n1`, the Potency in assay [1] was > 11.4 µM; in assay [3], 0.794 µM (active); in assay [6], > 46 µM; in assay [7], > 46 µM; in assay [11] it was 0.794 µM (active); in assay [12], 0.708 µM (active). Also, in [13], the Potency was 0.178 µM (active). For the same molecule, the activity change, negative = inhibition was -18% in assay [2] and 6.95% in assay [4]. Also, the activity, negative = inhibition in assay [5] is -16.7%. Besides, the Potency result in assay [8], in assay [10] and in [14] was “inactive” throughout. In addition, in [15], the outcome was inactive.
`COc1ccc(Oc2ncc3ncc(=O)n(C4CC4)c3n2)cc1`: the Potency is > 11.4 µM in assay [1], 5.01 µM (active) in assay [3], > 9.22 µM in [6] and > 46 µM in assay [7]. The activity change, negative = inhibition is -1.59% in assay [2] and 5.04% in assay [4]. Further, the activity, negative = inhibition in [5] was -19.9%. In addition, the Potency entry in assay [8], in assay [9], in [10], in assay [11], in assay [12] and in [13] was “inactive” in each case. In addition, the Potency entry in [14] is “inactive”. For the same molecule, the result in assay [15] was inactive.
In the case of `N#Cc1cccc(-c2nccc(NCc3cccs3)n2)c1`, the Potency was > 11.4 µM in [1]; 0.251 µM (active) in assay [3]; > 46 µM in assay [6]; > 46 µM in assay [7]; 3.98 µM (active) in [18]; 7.08 µM (active) in assay [11]. In addition, the Potency in assay [12] was 6.31 µM (active); in assay [13], 8.91 µM (active). Moreover, the activity change, negative = inhibition in [2] was -27.8%; in assay [4] it was 11.9%. Further, the activity, negative = inhibition in [5] was -14.7%. The Potency entry in [8], in assay [10] and in assay [14] was “inactive” throughout. Moreover, the result in [15] was inactive.
